# Data reported in publication PMC7819943, “Rice protein-binding microarrays: a tool to detect cis-acting elements near promoter regions in rice”.
# Over roughly 39,000 sequences, “fluorescence intensity (a.u.)” has its median near 4,300; the highest 2% begin near 39,000. Many of the other results were omitted from the sample, so the highest values are more common in it than they were.
# Target: T1, OsSMF1 (Oryza sativa, UniProt Q6ZLB0 1-436)
# T1 sequence: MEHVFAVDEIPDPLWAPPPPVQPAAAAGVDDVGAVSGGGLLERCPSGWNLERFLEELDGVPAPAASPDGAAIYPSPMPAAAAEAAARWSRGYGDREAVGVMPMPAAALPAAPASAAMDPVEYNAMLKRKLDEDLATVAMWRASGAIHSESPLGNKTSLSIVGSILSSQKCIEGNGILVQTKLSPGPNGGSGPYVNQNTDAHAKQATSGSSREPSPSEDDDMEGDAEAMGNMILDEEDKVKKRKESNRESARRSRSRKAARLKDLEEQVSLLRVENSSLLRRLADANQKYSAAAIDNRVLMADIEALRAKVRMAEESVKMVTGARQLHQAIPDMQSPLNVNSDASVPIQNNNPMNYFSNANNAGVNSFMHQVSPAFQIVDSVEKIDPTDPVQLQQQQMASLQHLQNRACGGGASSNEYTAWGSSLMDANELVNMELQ
# Assay: protein-binding microarray (RPBM); PBS, 2% BSA, 51.3 ng/ul salmon testes DNA, 50 uM zinc acetate, 200 nM TF, 25 C, 1 h; high values mean tight binding
# Conditions: protein: recombinant; tags: N-terminal polyhistidine and DsRed monomer fusion (pET32a); chain copies: 2; label: CyDye5-dUTP incorporated in the synthesized complementary strand; 3' TTTTT single-stranded linker to array surface; dsDNA, one strand shown
# Method in brief: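 In PBS with 2% BSA, salmon testes DNA and 50 µM zinc acetate, 200 nM protein was incubated on a custom Agilent array at 25 °C for 1 h and then washed off. The array had been made double-stranded by primer extension with Cy5-dUTP and blocked with 2% BSA. The proteins were transcription factors fused N-terminally to polyhistidine and DsRed, expressed in E. coli BL21-CodonPlus and purified on Ni–NTA. The binding signal is per-feature fluorescence intensity (arbitrary units) from an Axon 4000B scanner.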
row,Sequence,binding signal
1,AACCAACCAACCACGTCGATCGCTCGCAGTCGCCGCCGCGCGGAGTCACCTAGTGCAG,3840 fluorescence intensity (a.u.)
2,GACGGCGCGGTCGACCCACCGTCTGCCACGTCAGCTTGCCCGGAGTCACCTAGTGCAG,50100 fluorescence intensity (a.u.)
3,GTGTGTGTATGACAGGTGGGACCATATATTAATAGTGTAGCGGAGTCACCTAGTGCAG,3480 fluorescence intensity (a.u.)
4,GGTTGATTATTCCGTCGGCGTCAGCCATCAGGTGCATCACCGGAGTCACCTAGTGCAG,3270 fluorescence intensity (a.u.)
5,TCCACCACCGCCTGCCTCCATCCACCTCCACTGCAACCTCCGGAGTCACCTAGTGCAG,3670 fluorescence intensity (a.u.)
6,TCATTGGTATCTCAATGACATGTAGGACCTACATGAGTCACGGAGTCACCTAGTGCAG,8190 fluorescence intensity (a.u.)
7,ACTAAATCCTCAACCACCTCATATGTTTATGTACCATCGACGGAGTCACCTAGTGCAG,3510 fluorescence intensity (a.u.)
8,CCCAACTGTTCTTTCCGTCACGTCACGCACAAGTCAAAATCGGAGTCACCTAGTGCAG,5230 fluorescence intensity (a.u.)
9,GGTCGATGATGATGATGACGACGACGAGAGGAGGAGAGATCGGAGTCACCTAGTGCAG,3820 fluorescence intensity (a.u.)
10,AAGCCTAAAACCTCCCCATCCACGTCACCCATCCTCCTCCCGGAGTCACCTAGTGCAG,22300 fluorescence intensity (a.u.)
11,AGTAAATCCACATCAACAGCATTCTGTTGTTAACTCTGCCCGGAGTCACCTAGTGCAG,6820 fluorescence intensity (a.u.)
12,AGAGCCCACCAGCTGCACCGGCGTGGCATCGTCCACTTGGCGGAGTCACCTAGTGCAG,5060 fluorescence intensity (a.u.)
13,ATAACCGCCCTAATTTACTTTAGCATACGTGGAGTACAAGCGGAGTCACCTAGTGCAG,6900 fluorescence intensity (a.u.)
14,GACCCACGCCTTCGGGTCCACATGTCATAGCCTATCCACCCGGAGTCACCTAGTGCAG,3550 fluorescence intensity (a.u.)
15,TGGATATACATATGCCATGTCGATTTTGTGCCGAAGTGGACGGAGTCACCTAGTGCAG,3330 fluorescence intensity (a.u.)
16,TATATAAGAGACCTCACCTCCAAGAATCTCCAGAGAGAGACGGAGTCACCTAGTGCAG,22900 fluorescence intensity (a.u.)
17,GTAAAGCCTCGATATATCGATCGATTCCAGCTGTGGCACCCGGAGTCACCTAGTGCAG,3620 fluorescence intensity (a.u.)
18,TGCATAAGTGTCCGTACCAGTACGGTCAGAGTGACATATGCGGAGTCACCTAGTGCAG,3770 fluorescence intensity (a.u.)
19,GCGCTTGCGCCTGACCGCCGCGTGACGACATGTTGTCACCCGGAGTCACCTAGTGCAG,6800 fluorescence intensity (a.u.)
20,TACACACCATAATTGAAGTATTGAGTCACACATAATTGAACGGAGTCACCTAGTGCAG,3220 fluorescence intensity (a.u.)
21,AAATTGAGTTGAAAATTTTCAAATCTCGACTTGAAAGTTTCGGAGTCACCTAGTGCAG,21800 fluorescence intensity (a.u.)

row,Sequence,binding signal
1,CAGAAGCGTCTACATACAATAGGATTGGGGCCTGCAAATCCGGAGTCACCTAGTGCAG,55500 fluorescence intensity (a.u.)
2,CCAGATATCTTTTACTAAAGGATGGAAATGAGGCGTAATTCGGAGTCACCTAGTGCAG,29100 fluorescence intensity (a.u.)
3,GAGTCGTTATCTGCATTGATGTGTCTCCTGACTCCTGAGACGGAGTCACCTAGTGCAG,3840 fluorescence intensity (a.u.)
4,TATAGAATTTTCTCTTAAAATACTTATCCGATTTATGATCCGGAGTCACCTAGTGCAG,54100 fluorescence intensity (a.u.)
5,TCCCCGTCTTTTCCTTCCGCCTCACCAACCTCGTCTCGTCCGGAGTCACCTAGTGCAG,3330 fluorescence intensity (a.u.)
6,CATCGAGAGGCTCCCGAGCATGGCCGAGATCGCCGAGGAGCGGAGTCACCTAGTGCAG,3500 fluorescence intensity (a.u.)
7,GGCGGCGTTCGCGGCGGCGACGTGGGCGTACCTGACGGCGCGGAGTCACCTAGTGCAG,3590 fluorescence intensity (a.u.)
8,TCCATTGCATATAATTCAATTCATCGAAATCATGACATTTCGGAGTCACCTAGTGCAG,46400 fluorescence intensity (a.u.)
9,TGTAGGTATAAGAGTGAGTTGGTGAATTATAGGGTAGACTCGGAGTCACCTAGTGCAG,7410 fluorescence intensity (a.u.)
10,GATGGTAGGTATGCATATGACGCATATCCTACCTGACGGACGGAGTCACCTAGTGCAG,3450 fluorescence intensity (a.u.)
11,ATCGAAGGCGAGAGCTCTTCTTCTTCCCCTCCTCCAAGCACGGAGTCACCTAGTGCAG,60500 fluorescence intensity (a.u.)
12,TGAGCACCTCATCCACGCGTCATGCATCTGTGTCGGGGCTCGGAGTCACCTAGTGCAG,45200 fluorescence intensity (a.u.)
13,CCGAGTGACGATGCAGCTGAGTCGGAGCGCAGCACGACTTCGGAGTCACCTAGTGCAG,4290 fluorescence intensity (a.u.)
14,AGCGTCACCTCAATGCCACGTGTGATAAAGACCTAGTTAACGGAGTCACCTAGTGCAG,17200 fluorescence intensity (a.u.)
15,TTCTTATTGTCTTAGCTACAAACGATCCATACAAACATTGCGGAGTCACCTAGTGCAG,4240 fluorescence intensity (a.u.)
16,CCTAAATAAGCTAGCAAAATAGCCAATGCCAGCCAATATTCGGAGTCACCTAGTGCAG,28300 fluorescence intensity (a.u.)
17,TTCCTGACTTCCTCCTCCCTTTCTTCTCTCGCCGCCGAGACGGAGTCACCTAGTGCAG,41400 fluorescence intensity (a.u.)
18,CAAGCTCATCAACTTCGTTCGGTCCAAGGTGCGTCAGGGTCGGAGTCACCTAGTGCAG,3180 fluorescence intensity (a.u.)
19,AGAGCAGATCCCCTGTCACGCCGACGCCGCCGCCGCCACCCGGAGTCACCTAGTGCAG,5410 fluorescence intensity (a.u.)
20,TTTGCGATGCTGACTGGTCTGAGAGCCTTGATCCGATGGTCGGAGTCACCTAGTGCAG,44800 fluorescence intensity (a.u.)
21,CGGCGAAGTAGCAAGGGTTGAGTCTGCATCATCAACCAATCGGAGTCACCTAGTGCAG,3370 fluorescence intensity (a.u.)
